# In PubChem BioAssay (NCATS):
# Records with an inconclusive call do not appear. Unmarked numbers belong to inactive results. Calls of active or inactive are those of the source. Calls follow the shape of the dose curve; as a rule, active = well fitted cell-killing curve with a large enough effect; inconclusive = small, poorly fitted or top-dose-only effect; inactive = flat fitted curve, though single readings scatter.
# Test: Cell Viability - LYMP2-013 (AID 970); also: nearly all actives have a fitted effect of over 55% in size;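 as to activity change, negative = cytotoxic: 0% = DMSO only and full inhibition = tetraoctylammonium bromide control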
# Conditions: LYMP2-013 lymphoblastoid cells viability; series mostly up to 92.2 µM; activity change, negative = cytotoxic: at the top concentration
# Excerpt: NIH Chemical Genomics Center [NCGC]
# NIH Molecular Libraries Screening Centers Network [MLSCN]
# National Institutes of Environmental Health Sciences [NIEHS]
# National Toxicology Program [NTP]
# We have developed a 1536-well cell-based assay for quantitative high throughput screening (qHTS) against a number of cell lines to determine in vitro cytotoxicity of small molecules. This particular assay uses a human lymphoblastoid cell line (LYMP2-013) purchased from Coriell Institute for Medical Research.
# NCGC Assay Protocol Summary:
# The CellTiter-Glo luminescent cell viability assay (Promega) is a homogeneous method to measure the number of viable cells in culture. The end point readout of this assay is based on quantitation of intracellular ATP, an indicator of metabolic activity, using the luciferase reaction. Luciferase catalyzes the oxidation of beetle Luciferin to oxyluciferin and light in the presence of ATP. The luminescent signal is proportional to amount of ATP present.
# Using the CellTiter-Glo luminescent cell viability assay, the amount of cellular ATP was measured in the lymphoblastoid cell line with complete culture medium following compound treatment for 24 hours. The assay was performed in opaque white Kalypsys 1536-well plates. In the screen, tetraoctylammonium bromide was used as positive control. Library compounds were measured for their ability to cause acute toxicity in the cell line, as reflected by a decrease in intracellular ATP levels, in a concentration-dependent manner. […] AC50 values were determined from concentration-response data modeled with the standard Hill equation.
# qHTS protocol for CellTiter Glo lymphoblastoid cellular assay
# [Step] [Parameter] [Value] [Description]
# 1. Reagent; 5 uL; 2500 lymphoblastoid cells/well
# 2. Time; 5 hr; 37 C incubation
# 4. Controls; 23 nL; Tetraoctylammonium bromide 6.4pM to 92 uM
# 5. Time; 24 hr; 37 C incubation
# 6. Reagent; 5 uL; CellTiter Glo reagent
# 7. Time; 30 min; Room Temperature
# 8. Detection; Luminescence; Viewlux plate reader
# Keywords: cell viability, cytotoxicity, lymphoblastoid cell line, luminescence, NTPHTS, NTPHTS_NCGC, NIEHS, DSSTox, MLSMR, MLSCN, NIH Roadmap, qHTS, NCGC
# Potency is read from the fitted curve at half-maximal effect.
Compound,Potency,"activity change, negative = cytotoxic [%]"
COc1ccc(N)cc1,inactive,–
CCN(CC)c1ccccc1,–,-0.791
C=CC(C)=O,–,-8.14
Cc1cccc(C#N)c1,–,4.58
CCCOC(=O)c1ccccc1C(=O)OCCC,–,0.828
Nc1ccccc1Cl,–,-5.86
CCOP(=S)(OCC)SCSC(C)(C)C,–,-3.74
CCCCOCCOP(=O)(OCCOCCCC)OCCOCCCC,–,-8
C=CCOC(C)=O,–,-19.2
BrCCBr,–,-7.33
Cc1ccc(O)c(C)c1,–,-5.72
O=C(Cl)C(Cl)(Cl)Cl,–,-6.17
Clc1ccc2ccccc2c1,–,-3.04
Cc1ccccc1N,inactive,–
COP(=S)(OC)Oc1ccc([N+](=O)[O-])cc1,–,1.28
C[C@H]1CCCC(=O)CCC/C=C/c2cc(O)cc(O)c2C(=O)O1,inactive,–
C=CCOC(=O)c1ccccc1N,–,-5.02
CCNc1nc(Cl)nc(NC(C)C)n1,–,-3.78
Oc1ccc(Cl)cc1Cl,–,-10.1
CC(O)CCl (stereo not given),–,-11.1

Compound,Potency,"activity change, negative = cytotoxic [%]"
O=[N+]([O-])c1cccc2ccccc12,–,-4.33
c1ccc(OP(Oc2ccccc2)Oc2ccccc2)cc1,–,-4.52
CC(C)(c1ccccc1)c1ccc(O)cc1,–,-3.89
ClCBr,–,-12.5
O=[N+]([O-])c1ccc(Cl)c(Cl)c1,–,-0.594
Brc1ccc(Oc2cc(Br)c(Br)cc2Br)c(Br)c1,inactive,–
ClC1=C(Cl)C2(Cl)C3C4CC(C5OC45)C3C1(Cl)C2(Cl)Cl (stereo not given),39.8 µM (active),–
COC1=CC(=O)O[C@@H](/C=C/c2ccc3c(c2)OCO3)C1,–,-16.8
O=C(O)COc1ccc(Cl)cc1Cl,inactive,–
CCCCOC(=O)c1ccccc1C(=O)OCCCC,–,-5.59
C1CCC2CCCCC2C1 (stereo not given),–,-2.78
Nc1c(Cl)c(Cl)nc(C(=O)O)c1Cl,–,-0.224
OCC(Br)CBr (stereo not given),–,-1.09
CCCC(=O)Cl,–,-1.02
C[N+](C)(C)Cc1ccccc1,–,-0.713
CCC[CH2][Sn]([Cl])([Cl])[Cl],–,-5.03
C=CC(N)=O,inactive,–
C/C=C/c1ccc2c(c1)OCO2,–,-1.86
CCOc1ccc(N)cc1,–,-2.33
Clc1nc(Cl)nc(Cl)n1,–,-2.39
